Bioassay records deposited in PubChem BioAssay by several laboratories.
A selection: hits, their analogues and other compounds. The true share with any hit is near 4.4%.
tim23-1 inh – inhibits growth of tim23-1 mutant yeast | S. cerevisiae tim23-1 growth, BacTiter-Glo luminescence, 24 h | inhibition, % at 20 µM | hit rate 1.3% among 330,000 | AID 463212;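 active = growth inhibition of the mutant yeast at or above 50%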;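 also: temperature-sensitive mutant grown at 25 °C; plate controls were DMSO-treated mutant yeast for no effect and medium wells lacking yeast for full effect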
TIM10 inh – TIM10 yeast growth inhibition. S. cerevisiae TIM10 strain growth, BacTiter-Glo luminescence, 24 h. inhibition, % at 10 µM. hit rate 1.4% among 330,000;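 active = inhibition of 40% or more at the single tested concentration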;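 also: wild-type TIM10 isogenic control strain grown at permissive 25 °C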
SUMO Mot1 rescue – inhibitors of SUMOylation pathway: yeast Mot1-301 growth rescue; growth rescue, % at 18.8 µM; AID 2716; hit rate 1% among 320,000; S. cerevisiae Mot1-301 growth rescue, ATP luminescence, 38.5C; percent above DMSO median, 100 means doubled;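 active = every valid replicate shows activation above 250% relative to neutral control wells; inactive = the rest, any valid replicate at or below 250%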;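 also: OY570 slx delta 5 strain wells were the positive control but not used for scaling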
PfHsp90 set2 – inhibits growth of yeast expressing Plasmodium falciparum Hsp90 | S. cerevisiae expressing PfHsp90, BacTiter-Glo ATP, 48 h; yeast lacking PDR1 and PDR3 efflux regulators | AID 504621 | inhibition, % at 9.4 µM | hit rate 0.32% among 310,000;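 active = every replicate shows inhibition above about 80%, whatever the replicate mean, limit read from the data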;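 also: 0% = DMSO neutral controls and 100% = 20 µM radicicol positive controls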
tim10-1 inh – tim10-1 yeast growth inhibition; hit rate 2.2% among 330,000; inhibition, % at 20 µM; AID 463190; S. cerevisiae tim10-1 ts strain growth, BacTiter-Glo, 24 h;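 active = inhibition of at least 40%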;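 also: mutant grown at 25 °C; 0% = DMSO wells with yeast and 100% = wells holding no yeast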
tim10-1 confirm – confirmation of tim10-1 mutant yeast growth inhibitors | shares compounds with tim10-1 inh | S. cerevisiae tim10-1 ts strain growth, BacTiter-Glo, 24 h | inhibition, % at 20 µM | hit rate 56% among 7,400 | AID 463213;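 active = inhibition of yeast growth at or above a set limit in either of two repeat tests at 20 µM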;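 also: tim10-1 mutant grown at permissive 25 °C to find synthetic lethal compounds; 0% = DMSO yeast wells and 100% = medium wells without yeast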
* marks the source's active call; other numbers are inactive results; i = inactive; . = not tested or not shown.

SMILES	tim23-1 inh	TIM10 inh	SUMO Mot1 rescue	PfHsp90 set2	tim10-1 inh	tim10-1 confirm
CCNc1nc(NC(C)C)nc(N(n2cnnc2)S(=O)(=O)c2ccc(C)cc2)n1	16.7	-3.5	126.1	26.3	15.3	.
Cc1ccc(-c2nn3c(C)nnc3c3ccccc23)cc1S(=O)(=O)N1CCN(CCO)CC1	16.2	6.4	4.4	2.9	44.3*	6.7
O=C(CCl)N1CCN(S(=O)(=O)c2ccc3ccccc3c2)CC1	42.2	32.6	-9.3	6.7	40.3*	33.2*
CCOc1cccc2sc(N(CCN(C)C)C(=O)/C=C/c3cccs3)nc12	35.2	25.9	93.6	2.8	47.0*	32.3*
O=C(CN1CCN(S(=O)(=O)c2ccc(F)cc2)CC1)Nc1ccc(Cl)c(C(F)(F)F)c1	30.9	14.7	-6.7	11.6	43.8*	38.6*
Cc1ccc(NC(=O)CCc2nc3ccccc3c(=O)[nH]2)cc1S(=O)(=O)N1CCOCC1	12.6	0.6	-4.7	13.2	8.7	.
NC(=O)c1nsc(C(=O)N(c2ccc3c(c2)OCO3)C(C(=O)NCC2CCCO2)c2ccc(F)cc2)c1N (centres undefined)	23.4	-6.7	-21.3	-9.9	12.3	.
COc1cc(NC(=O)c2ccc(OC)c([N+](=O)[O-])c2)ccc1NC(=O)c1cccs1	-10.8	1.1	-6.6	2.3	2.6	.
Cc1ccccc1-c1nc2ccccc2c(=O)n1/N=C/c1ccccc1[N+](=O)[O-]	46.4	10.0	-13.2	.	44.1*	31.2
CCc1cc(=O)oc2cc(C)cc(OCC(=O)NCCCN3CCOCC3)c12	-9.8	0.8	-6.8	0.3	-12.2	.
CC(C)CN(C(=O)c1ccc([N+](=O)[O-])s1)c1c(N)n(Cc2ccccc2)c(=O)[nH]c1=O	14.8	4.3	122.6	.	-0.9	.
COc1ccc(/C=C/C(=O)Oc2ccc(C)c(C)c2)cc1OC	16.5	8.4	-12.5	-0.6	26.7	.
Cn1c(/C(C#N)=C/c2ccc(O)cc2)nc2ccccc21	25.0	-6.5	-0.3	-0.4	12.3	.
O=C(CN1CCC(n2nnc3cc(C(F)(F)F)ccc32)CC1)N1CCc2ccccc21	47.8	23.9	4.9	4.2	46.2*	36.5*
CC(C)c1ccc(/C=C2\SC(N3CCCC3)=NC2=O)cc1	33.4	32.1	-11.3	2.0	18.6	.
Cc1ccc(-c2ccc(/C=N/NC(N)=S)o2)cc1	13.6	26.0	69.1	-17.4	41.8*	11.5
CC(C)Oc1ccccc1C1Nc2ccccc2C(=O)N1c1ccc2c(c1)OCCO2 (centres undefined)	24.9	11.1	31.5	-6.4	45.7*	23.1
O=C(N/C(=C\c1ccccc1)C(=O)N1CCOCC1)c1ccccc1Br	2.8	-0.7	-2.0	9.8	-2.7	.
CCN(Cc1ccncc1)Cc1c(O)ccc2cc(Br)ccc12	29.8	29.9	.	.	46.3*	21.9
CCOc1cccc(/C=N/NC(=O)c2ccc3c(c2)OCCO3)c1O	26.1	1.1	38.9	-0.3	48.4*	-33.1
N#Cc1ccc(CSc2ccc(S(=O)(=O)N3CCCC3)cn2)cc1	34.1	13.8	4.6	-9.9	13.5	.
CC(C)(C)NC(=S)NNC(=O)[C@H]1C[C@@H]1c1ccccc1	3.5	15.4	-19.2	5.4	15.1	.
COc1ccccc1C1=CN(Cc2ccccc2)CCC1=O	14.0	5.8	16.0	-32.0	2.5	.
COc1cnc(-c2ccccn2)nc1Sc1ccc(F)cc1	41.4	19.9	-18.5	1.9	41.5*	34.2*
Cc1ccc(NC(=O)CSc2nnc(COc3ccccc3F)n2N)cc1S(=O)(=O)N1CCOCC1	.	.	.	12.7	.	.
SMILES	tim23-1 inh	TIM10 inh	SUMO Mot1 rescue	PfHsp90 set2	tim10-1 inh	tim10-1 confirm
CCOC(=O)c1c(OCC)[nH]c2c1cc(O)c1ccccc12	40.7	36.8	0.4	-4.1	43.3*	41.0*
CC1CCC(NC(=O)CCS(=O)(=O)c2ccc3c(c2)CC(C)N3C(=O)C2CC2)CC1 (centres undefined)	-8.2	1.8	-2.6	13.5	3.3	.
O=C(CCCc1nc2ccccc2s1)NCc1cccnc1	3.9	2.1	i	4.2	-4.1	.
Cc1ccc2[nH]c3c(c2c1)CN(C(=O)CN1c2ccc(F)cc2CCC1C)CC3 (centres undefined)	41.0	29.0	10.3	-32.5	42.7*	37.6*
O=C1NC(=O)C(c2cccs2)(c2cccs2)N1	15.2	-4.3	-8.9	-22.0	7.3	.
O=C(CNC(=O)c1cccc(-n2cnnn2)c1)Nc1ccc(F)c(F)c1	-1.0	4.3	1.7	.	-11.2	.
O=C(CNc1cccc2ccccc12)N/N=C/c1ccccn1	22.4	25.0	3.9	.	-6.6	.
Cc1ccc(C(=O)O/N=C(\N)c2ccccn2)c(C)c1	46.6	39.2	359.7	50.8	54.2*	62.7*
CCOC(=O)N1CCN(C(=O)c2cccc(N3C(=O)NC4CC3(C)Oc3ccc(Cl)cc34)c2)CC1 (centres undefined)	5.2	20.5	145.1	-6.0	44.6*	11.1
CC1CN(C(=O)Nc2cccc(C(F)(F)F)c2)CC(C)O1 (centres undefined)	49.0	18.4	3.6	-26.1	21.8	.
CCN1C(=O)/C(=C2/C(=O)N3c4c(cc(OC(C)=O)cc42)C(C)=CC3(C)C)SC1=S	5.0	14.4	-31.3	-9.1	6.5	.
Cc1[nH]c2ccc(C(=O)N3CCN(c4ccc(F)cc4)CC3)cc2c1C	48.0	23.3	2.8	-13.5	54.4*	24.5
COc1ccc(/C=C2\Oc3cc(OC(=O)N4CCOCC4)ccc3C2=O)cc1	13.1	-9.8	15.7	14.0	19.1	.
O=C(CN1CCC(n2nnc3cc(F)ccc32)CC1)N1CCCc2ccccc21	11.8	7.5	87.3	.	29.7	.
O=C(CN1C(=O)c2ccccc2S1(=O)=O)c1ccccc1F	15.5	6.6	-8.1	7.5	26.7	.
CC(=O)c1ccc(N2CCC(c3cc(-c4ccc(Cl)cc4Cl)n[nH]3)CC2)c([N+](=O)[O-])c1	16.4	35.5	.	.	43.6*	22.3
CCN(CC(=O)N1CCOCC1)S(=O)(=O)c1ccc(F)cc1	-0.1	-14.6	202.1	13.8	-2.4	.
COc1ccc(OC)c(N=c2ssnc2Cl)c1	24.7	12.2	-51.9	.	46.9*	31.7*
COc1ccc(/C=N/N(Cc2ccccc2)c2ccccc2)cc1O	29.7	38.5	-17.2	-37.3	51.2*	-20.9
CCc1nnc(NC(=O)CSc2nnc(CNC(=O)c3ccccc3F)n2C)s1	4.4	6.1	-4.1	3.0	-8.7	.
CCOc1ccc2[nH]c(C(=O)N/N=C/c3ccccc3OC)cc2c1	30.2	19.7	-6.4	-0.1	-0.5	.
CCOC(=O)[C@H]1[C@H]2COc3cc(OC)ccc3[C@@H]2N2C(=O)c3c(C)cc(C)cc3NC(=O)[C@@]12C	8.8	17.6	45.9	34.5	14.3	.
CN(C(=O)Nc1cnccc1C(F)(F)F)C1CCCCC1	-7.8	-9.4	26.3	-2.9	-9.8	.
